Data taken from ChEMBL document CHEMBL3433997, “St. Jude Leishmania screening dataset” (2016).

These compounds were tested against Solute carrier family 2, facilitated glucose transporter member 1 (Homo sapiens) (UniProt P11166) (assay: ST_JUDE_LEISH: Cytotoxicity at 2uM final concentration against transgenic Leishmania Mexicana promastigotes LmGLUT1 that are glucose transport deficient and complemented with the human glucose transporter GLUT1. Activity is measured by DNA content using SYBR green in vitro).
Solute carrier family 2, facilitated glucose transporter member 1 (Homo sapiens), sequence (P11166 whole entry): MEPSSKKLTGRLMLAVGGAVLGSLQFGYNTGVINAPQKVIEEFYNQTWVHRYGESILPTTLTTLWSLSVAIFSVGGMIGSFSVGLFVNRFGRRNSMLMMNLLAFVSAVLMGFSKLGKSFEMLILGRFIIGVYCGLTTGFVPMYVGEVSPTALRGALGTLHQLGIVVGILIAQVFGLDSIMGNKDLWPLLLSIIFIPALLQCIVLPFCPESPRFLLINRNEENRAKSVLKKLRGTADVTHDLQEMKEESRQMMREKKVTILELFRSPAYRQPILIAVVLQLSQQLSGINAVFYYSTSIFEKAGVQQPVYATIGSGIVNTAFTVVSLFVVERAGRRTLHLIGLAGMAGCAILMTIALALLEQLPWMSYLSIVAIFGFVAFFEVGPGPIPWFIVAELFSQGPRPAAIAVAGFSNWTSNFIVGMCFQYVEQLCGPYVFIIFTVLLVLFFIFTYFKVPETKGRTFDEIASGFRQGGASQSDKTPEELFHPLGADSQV
Type: functional
`CN1CCC(C(=O)Nc2ccc(-c3ccc(-c4nc5ccccc5[nH]4)s3)cc2)CC1` was tested, and the inhibition was 0.79%.
For `COc1ccc2nccc([C@@H](O)CN3CCC(NCc4ccc5c(c4)NC(=O)CS5)CC3)c2c1`, the inhibition was 1.65%.
`O=C(NCc1cccc2ccccc12)C1CCCN(C(=O)c2ccc(O)c(-c3ccc(Cl)c(Cl)c3)c2)C1` (centres undefined) gave an inhibition of 1.68%.
In the case of `O=C(NCc1ccc(Cl)c(Cl)c1)c1ccc(C2CCCN(Cc3ccc4[nH]cnc4c3)C2)cc1` (centres undefined), the inhibition is reported as 5%.
For `CCOc1cc(C(=O)NCc2ccc(Cl)c(Cl)c2)ccc1-c1nc2cc(Cl)ccc2[nH]1`, the inhibition was -0.85%.
`CCCNS(=O)(=O)c1ccc(NC(=O)C(C)Oc2ccc([N+](=O)[O-])cc2)cc1` (centres undefined) was tested, and the inhibition was 0.31%.
With `OC(c1cccc(OCc2ccccc2)c1)C1CN(CCc2ccccc2)CCC1(O)c1ccccc1` (centres undefined) the inhibition was -1.45%.
Compound `CCNc1cc(C(=O)N[C@@H](Cc2ccccc2)[C@H](O)CNC(C)CC(C)C)c(F)c(N2CCCCS2(=O)=O)c1` (some centres undefined) has an inhibition of 2.89%.
For `O=C(CC(c1ccccc1)c1ccccc1O)N1CCOCC1` (centres undefined), the inhibition was 0.4%.
`COc1ccc2nccc([C@@H](O)CN3CCC(NC(=O)C(c4ccsc4)N4CCN(c5ccccc5)CC4)CC3)c2c1` (some centres undefined) showed an inhibition of 4.17%.
`Cc1cc(NCc2ccccc2)nc2cc(O)ccc12` gave an inhibition of 8.52%.
`CC(C)CCN(Cc1cncn1Cc1cccc(Cl)c1)C(=O)c1cncc(-c2ccccc2)c1` showed an inhibition of 5.13%.
`Cc1ccc(-c2nc3cc(C(=O)NC4CCC(N5CCCc6ccc(C#N)cc6C5)CC4)ccc3[nH]2)cc1` (centres undefined) gave an inhibition of -1.44%.
In the case of `O=C(/C=C/c1ccc(Cl)c(Cl)c1)NCCCCCN1CCC(NC(=O)c2ccc(F)cc2F)CC1`, the inhibition is reported as -3.32%.
